PubChem BioAssay
The source made the active and inactive calls. Unless noted, how the calls were made is not given here.

Tests used:
[1] = system: Wnt5a (protein binding on small-molecule microarray); test: small molecules binding Wnt5a protein – biophysical, small-molecule microarray, 635/667 nm fluorescence, primary screen (AID 1142); conditions: 635 nm fluorescence, higher = more signal;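 further: fluorescence read at 667 nm with signal to noise per printed feature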
[2] = ATP-based viability of Huh7 replicon cells – cell-based, CellTiter-Glo luminescence, basal, 48 h, cytotoxicity control for HCV replication inhibitor project, primary screen (AID 1143); conditions: higher = more signal, called active from +8 up or from −8 down;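 further: Huh7 hepatoma cells carrying a hepatitis C replication reporter with no stimulus; test concentration not given here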
[3] = Pseudomonas biofilm growth suppression – PAO1 strain, BacTiter-Glo luminescence, LB-PBS, primary screen (AID 1144); conditions: P. aeruginosa PAO1 biofilm, 12 h, higher = more signal
[4] = basal CRE-LacZ reporter activity in PC12 – cell-based, unstimulated, primary screen (AID 1145); conditions: no forskolin, luminescence, 4.5 h, higher = more signal, called active from +8 up or from −8 down
[5] = forskolin-driven CRE-LacZ activity in PC12 – cell-based, CRE-LacZ reporter, forskolin-stimulated, primary screen (AID 1146); conditions: luminescence, 4.5 h, higher = more signal, called active from +8 up or from −8 down;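 further: PC12 cells with 6xCRE LacZ reporter stimulated by forskolin 10 µM; beta-galactosidase reporter signal reflecting CREB driven transcription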
[6] = target: Streptavidin (Streptomyces avidinii) (UniProt P22629); test: compounds binding control protein streptavidin – biophysical, small-molecule microarray, 635/667 nm fluorescence, artefact control for SMM compound annotation, primary screen (AID 1147); conditions: higher = more signal;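 further: signal reflects streptavidin binding to arrayed compounds as a control protein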
Chain of Streptavidin (Streptomyces avidinii) (P22629 whole entry, looked up): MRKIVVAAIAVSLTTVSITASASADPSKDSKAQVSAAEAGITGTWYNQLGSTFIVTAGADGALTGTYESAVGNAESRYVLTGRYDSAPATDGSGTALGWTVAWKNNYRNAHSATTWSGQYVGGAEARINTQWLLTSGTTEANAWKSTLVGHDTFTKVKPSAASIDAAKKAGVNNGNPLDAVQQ

[7] = probe aInhba binding on compound microarray – biochemical, small-molecule microarray, 635/667 nm fluorescence, primary screen (AID 1148); conditions: higher = more signal;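 further: score merges 667nm spot fluorescence with signal-to-noise for antibody binding to printed compounds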
[8] = target: Torsin-1A (Homo sapiens) (UniProt O14656); test: TOR1A wild-type binding on microarray – cell lysate, small-molecule microarray, lysate, 635/667 nm, primary screen (AID 1149); conditions: COS7 hTOR1A-WT lysate, 635 nm fluorescence, higher = more signal
Chain of Torsin-1A (Homo sapiens) (O14656 whole entry, looked up): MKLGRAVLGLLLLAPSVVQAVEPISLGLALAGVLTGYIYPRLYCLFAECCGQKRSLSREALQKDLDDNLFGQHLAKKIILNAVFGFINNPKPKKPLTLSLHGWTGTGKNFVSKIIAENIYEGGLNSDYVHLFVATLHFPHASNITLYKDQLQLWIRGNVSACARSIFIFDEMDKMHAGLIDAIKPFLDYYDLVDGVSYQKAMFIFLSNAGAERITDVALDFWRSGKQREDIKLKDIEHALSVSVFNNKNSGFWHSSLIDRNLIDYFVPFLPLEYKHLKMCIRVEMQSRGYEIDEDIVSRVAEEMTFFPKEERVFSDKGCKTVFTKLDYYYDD

[9] = target: Torsin-1A (Homo sapiens) (UniProt O14656); test: torsin A mutant lysate binding on microarrays – cell lysate, small-molecule microarray, COS7 lysate, 635/667 nm fluorescence, primary screen (AID 1150); conditions: COS7 hTOR1A mutant lysate, 635 nm fluorescence, higher = more signal;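 further: score pools 667 nm emission and signal to noise measuring lysate protein binding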
[10] = system: Sonic hedgehog protein (Shh); test: Sonic hedgehog microarray binding compounds – biochemical, small-molecule microarray, 635/667 nm fluorescence, primary screen (AID 1151); conditions: 635 nm fluorescence, higher = more signal;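 further: Shh protein binding to compounds spotted on small-molecule microarray slides; score combines spot fluorescence intensity with signal-to-noise across triplicate slides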

| Structure (SMILES) | composite z-score [1] | z-score [2] | z-score [3] | z-score [4] | z-score [5] | composite z-score [6] | composite z-score [7] | composite z-score [8] | composite z-score [9] | composite z-score [10] |
| --- | --- | --- | --- | --- | --- | --- | --- | --- | --- | --- |
| CN1C(=O)C2C=CC(C(O)COCc3ccccc3)N(Nc3ccc([N+](=O)[O-])cc3[N+](=O)[O-])C2C1=O (stereo not given) | 0.727 | 0.615 (inactive) | -0.73 (inactive) | 1.01 (inactive) | -0.252 (inactive) | -0.387 | 0.0442 | -0.306 | 0.713 | -0.997 |
| CC(C)(C)OC(=O)CC[C@@]1(C(N)=O)N=C(c2ccc(OCCCO)cc2)O[C@@H]1c1ccccc1CN=[N+]=[N-] | 1.07 | -0.57 (inactive) | 0.938 (inactive) | 0.171 (inactive) | 0.638 (inactive) | -0.0644 | 0.278 | 0.612 | 1.08 | -0.425 |
| C=C[C@H](C)[C@@H](OC(=O)Nc1ccc(SC)cc1)c1ccc(OCCO)cc1 | 0.179 | -2.91 (inactive) | -0.567 (inactive) | 6.08 (inactive) | -0.24 (inactive) | -0.363 | 0.36 | -0.0803 | 0.278 | 1.98 |
| CCCCC=C[C@@H](NC(=O)C(C)(C)C)c1ccccc1 | 0.5 | -2.89 (inactive) | 0.124 (inactive) | -0.185 (inactive) | 1.67 (inactive) | 0.761 | 0.353 | 0.226 | 0.487 | -0.0371 |
| [N-]=[N+]=Nc1ccccc1C[C@]1(C(=O)N2CCCCC2)N=C(c2ccc(OCCCO)cc2)O[C@H]1c1ccccc1 | 0.982 | -4.56 (inactive) | 0.0619 (inactive) | -0.506 (inactive) | -0.0671 (inactive) | 1.15 | 0.696 | 0.351 | 0.402 | 1.05 |
| CO[C@H]1O[C@H](CO)[C@@H](OC(=O)Nc2cccc(F)c2)[C@H](OC(=O)c2cc3ccccc3[nH]2)[C@H]1OC(=O)c1cc2ccccc2[nH]1 | -0.363 | -3.31 (inactive) | -1.02 (inactive) | 1.03 (inactive) | -0.679 (inactive) | -0.256 | -0.128 | -0.536 | -0.18 | -0.111 |
| COc1ccc([Si](C)(C)[C@@H]2[C@@H](CC(=O)N(CCO)Cc3ccccc3)O[C@]3(C(=O)N(Cc4cccc(I)c4)c4ccccc43)[C@H]2C)cc1 | 0.546 | -4.61 (inactive) | 0.191 (inactive) | 1.42 (inactive) | -1.11 (inactive) | -0.196 | -0.0405 | 0.48 | 0.443 | 1.79 |
| CC(C)c1ccc(NN2C(C(O)C3=C[C@H]4C[C@@H](C3)C4(C)C)C=CC3C(=O)N(c4ccccc4)C(=O)C32)cc1 (stereo not given in full) | 0.747 | -0.005 (inactive) | -0.335 (inactive) | 0.443 (inactive) | 0.551 (inactive) | 1.56 | 0.234 | 0.281 | 0.562 | -0.0766 |
| O=C1OC[C@@H](c2ccccc2)n2cc(/C=C/c3ccccc3)cc21 | 0.044 | -4.14 (inactive) | 0.927 (inactive) | 9.55 (active) | -0.54 (inactive) | 0.723 | -0.0933 | -1.43 | -0.565 | 0.319 |
| CCOC(=O)C1=C[C@@H](C(C)(C)C)N(S(=O)(=O)c2ccc(C)cc2)[C@H]1c1ccc(OC)cc1 | 0.474 | -4.94 (inactive) | -0.0448 (inactive) | 0.238 (inactive) | 0.334 (inactive) | 1.36 | 0.0541 | 0.795 | -0.198 | 0.523 |
| CC(C)(C)OC(=O)CC[C@]1(C(=O)N2CCOCC2)COC(c2ccc(OCCCO)cc2)=N1 | -0.278 | -0.107 (inactive) | -0.367 (inactive) | 1.34 (inactive) | -0.841 (inactive) | -0.0376 | 0.171 | 0.701 | 1.48 | -0.447 |
| COc1cc(Cc2cc3c(c(CCc4ccccc4)n2)[Si](C(C)C)(C(C)C)O[C@H]3c2ccccc2)cc(OC)c1OC | -0.0786 | -4.48 (inactive) | 0.626 (inactive) | 0.875 (inactive) | 0.992 (inactive) | 0.537 | 0.182 | 0.707 | -0.0236 | -0.418 |
| C[N+](C)(C)CCCC[C@@H]1NC(=O)[C@H]2C[C@@H](C(=O)O)[C@@H](c3ccc(O)cc3)N2C1=O | 0.0425 | -0.497 (inactive) | -1.19 (inactive) | 0.285 (inactive) | -0.744 (inactive) | -0.206 | 0.0051 | 0.049 | 0.38 | 1.22 |
| COC(=O)[C@@]1(Cc2ccc(F)cc2)[C@@H]2C(=CC(=O)[C@H]2CC(=O)C(=O)N2CCCC2)CN1C(=O)c1ccccc1 | 1.74 | -4.86 (inactive) | 0.137 (inactive) | -0.189 (inactive) | 1.86 (inactive) | 0.696 | 0.731 | 0.448 | 1.01 | 1.82 |
| C[C@]1(C(=O)O)c2ccccc2C(=O)N(Cc2cc(C(F)(F)F)cc(C(F)(F)F)c2)[C@H]1c1ccc(CO)cc1 | 0.0785 | 0.104 (inactive) | -0.518 (inactive) | 0.531 (inactive) | 0.165 (inactive) | 1.41 | 0.0227 | -0.652 | -0.113 | 1.64 |
| C=CC[C@]1(C(=O)NCCN2CCOCC2)N=C(c2ccc(OCCCO)cc2)O[C@H]1c1ccccc1 | 0.891 | -0.541 (inactive) | 0.154 (inactive) | 2.55 (inactive) | -0.0077 (inactive) | 0.416 | 0.119 | 2.03 | 1.44 | 0.638 |
| COC(=O)[C@@]1(Cc2ccc(F)cc2)[C@H]2c3cc(C(=O)N(C)C)n(CCF)c3C[C@H]2CN1C(=O)c1ccccc1 | 0.101 | -1.56 (inactive) | -0.501 (inactive) | -0.375 (inactive) | 0.25 (inactive) | 0.471 | 0.117 | 0.632 | 0.606 | -0.447 |
| CO[C@H]1O[C@H](CO)[C@@H](OC(=O)CCc2ccccc2)[C@@H]2OC(=O)[C@@H](Cc3ccc4ccccc4c3)C/C=C/C[C@H](Cc3ccc4ccccc4c3)C(=O)O[C@@H]12 | 0.0032 | -2.59 (inactive) | -0.302 (inactive) | -0.151 (inactive) | 0.336 (inactive) | -0.452 | -0.13 | -1.32 | 1.06 | -0.657 |
| CC(C)N1C(=O)[C@@]2(Cc3ccccc31)c1ccccc1C(=O)N(Cc1ccccc1)[C@H]2c1ccc(CO)cc1 | 0.164 | 0.629 (inactive) | 0.0609 (inactive) | -0.114 (inactive) | 0.467 (inactive) | -0.439 | -0.119 | 0.291 | -0.182 | 0.462 |
| CC1CC/C=C\[C@H]2OC34C=CCN(CCN5CCOCC5)C(=O)[C@H]3N(C(CO)C(C)C)C(=O)[C@@H]4C2C(=O)O1 (stereo not given in full) | 0.115 | 0.211 (inactive) | 1.52 (inactive) | -0.0778 (inactive) | 0.341 (inactive) | -0.0429 | -0.128 | 1 | -0.05 | 0.795 |
| COc1ccc(CCNC(=O)[C@@]2(C)c3ccccc3C(=O)N(Cc3ccc(OC(F)(F)F)cc3)[C@H]2c2ccc(CO)cc2)cc1 | 0.887 | -4.18 (inactive) | 0.175 (inactive) | -0.179 (inactive) | 0.175 (inactive) | -0.535 | -0.166 | 0.43 | 1.43 | 1.23 |
| NCCCCCCNC(=O)[C@@H]1C[C@@H]2C(=O)NCC(=O)N2[C@@H]1c1cccc(OCCO)c1 | 0.729 | -0.271 (inactive) | -0.584 (inactive) | 0.0205 (inactive) | -0.19 (inactive) | 1.03 | -0.0624 | 1.56 | 2.08 | 1.31 |
